Measured values: PubChem BioAssay
Unmarked numbers belong to inactive results.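 How the source made its calls: active means viability increase at or above a cutoff of the median across tested compounds plus 3 SD (cut at about 8.5% in these data, passing the limit was not always enough); inconclusive means some gains above the cutoff, reason not given; inactive means the rest.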

Assay: viability gain of MRP-1-high H69AR cells under doxorubicin, pilot screen, MRP-1 activator project, CellTiter-Glo, duplicate (AID 807);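 further: compound pretreatment 18-22 h then 72 h combined with doxorubicin; 0% = doxorubicin alone and 100% = vehicle without doxorubicin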
Conditions: H69AR viability with doxorubicin, CellTiter-Glo luminescence; at 10 µM; stronger effect = higher value

| Structure (SMILES) | viability increase |
| --- | --- |
| O=C(O)CCCC(=O)Nc1c(F)c(F)c(F)c(F)c1F | -1.85% |
| O=C1CC(NCc2ccc3c(c2)OCO3)C(=O)N1CCc1ccccc1 (configuration not stated) | -2.06% |
| O=S(=O)(NC1CCCCC1)c1ccc(Br)cc1 | -2.36% |
| CCn1c2ccccc2c2nnc(SCC(=O)c3ccccc3)nc21 | -2.35% |
| COc1ccccc1C1NC(=O)NC(C)=C1C(=O)Nc1cccc(C)c1C (configuration not stated) | -1.32% |
| CCOC(=O)c1[nH]c(C)c(C(=O)OCC)c1C | 2.18% |
| Cc1ccc2c(c1)C(c1ccccc1)N(C(=O)c1ccc(Br)o1)CC(=O)N2 (configuration not stated) | -3.95% |
| CCSC1=C(C#N)C(c2ccc(F)cc2)CC(=O)N1 (configuration not stated) | 1% |
| O/N=C1/CCc2cccc3cccc1c23 | -3.93% |
| COc1ccc(OCc2nnc(SCC(=O)O)n2N)cc1 | 1.25% |
| Cc1noc(NS(=O)(=O)c2ccc(N3Cc4ccccc4C3=O)cc2)c1C | -2.74% |
| Cc1cc(C)c(OCC(=O)Nc2cccc(NC(=O)c3ccco3)c2)c(Br)c1 | -3.03% |
| O=C(Cn1cc2c(n1)CCCC2)Nc1ccccc1Br | -2.82% |
| CCCC(=O)C1=C(O)C(C(=O)OC)C(C)(C)CC1=Nc1ccccc1 (configuration not stated) | -0.91% |
| O=C(CCCN1C(=O)CSc2ncccc21)N1CCN(Cc2ccccc2)CC1 | -2.06% |
| CCOC(=O)c1c(C)c(C(=O)O)n(C)c1C | 0.64% |
| CCOc1ccc(C2CC(c3cccc(C)c3)n3nc(N)nc3N2)cc1 (configuration not stated) | -0.49% |
